In all, about 5,600 compounds went through this assay and about 4,100 (73%) were called active. Roughly 4% stayed inconclusive and do not appear here. So high a share suggests a set chosen from earlier hits. Only a sample is shown. Unmarked numbers belong to inactive results.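 The calls were made as follows: active = mean replicate inhibition above about 95% and at least 55% of replicates individually reaching it (limit read from the data); inconclusive = only one of the two criteria is met; inactive = neither criterion is met.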
assay: blockers of Trypanosoma cruzi growth in host cells – cell-based, NIH3T3 host, beta-gal parasite, luminescence, cherry-pick, confirmation (AID 651739); details: T. cruzi beta-gal in NIH3T3, GalScreen luminescence, 90 h; at 8.35 µM; active compounds read high

SMILES | inhibition
C[C@H](CO)N1C[C@H](C)[C@H](CN(C)C(=O)Nc2ccc3c(c2)OCO3)Oc2ncc(C#Cc3cccc(F)c3)cc2C1=O | 85.5%
COc1ccccc1C#Cc1ccc([C@@H]2[C@H](CO)N3CCCCN(C(=O)C4CC4)C[C@@H]23)cc1 | 103% (active)
C[C@@H]1CCCCO[C@H](CN(C)C(=O)Nc2cccc3ccccc23)[C@H](C)CN([C@H](C)CO)C(=O)c2cc(NS(=O)(=O)c3cccs3)ccc2O1 | 103% (active)
C[C@@H]1CN([C@@H](C)CO)S(=O)(=O)c2ccc(C#Cc3ccc(F)cc3)cc2O[C@H]1CN(C)S(C)(=O)=O | 85.8%
C[C@@H]1CN([C@H](C)CO)C(=O)c2cc(NS(=O)(=O)c3ccc(Cl)cc3)ccc2O[C@@H](C)CCCCO[C@H]1CN(C)Cc1ccccc1 | 97.6% (active)
CCC(=O)N(C)C[C@@H]1Oc2cc(C#CCN(C)C)ccc2S(=O)(=O)N([C@H](C)CO)C[C@H]1C | 98.5% (active)
O=C(Nc1ccc(Cl)cc1)N[C@@H]1CC[C@@H](CCNC(=O)c2ccccc2F)O[C@H]1CO | 45.6%
CC(C)NC(=O)N1[C@H](C#N)[C@H](c2ccc(C#CC3CCCCC3)cc2)[C@H]1CO | 105% (active)
C[C@@H]1CN([C@H](C)CO)S(=O)(=O)c2ccc(-c3cccc(C#N)c3)cc2O[C@@H]1CN(C)C(=O)Nc1ccccc1F | 86.6%
O=C(C[C@@H]1C[C@@H]2c3cc(NC(=O)c4ccc5c(c4)OCO5)ccc3O[C@@H]2[C@@H](CO)O1)NCc1ccc(Cl)cc1 | 106% (active)
C[C@@H]1CN([C@@H](C)CO)S(=O)(=O)c2ccc(C#Cc3ccccc3)cc2O[C@@H]1CN(C)C(=O)Nc1ccccc1 | 103% (active)
Cc1ccc(S(=O)(=O)N(C)C[C@H]2OCCCC[C@H](C)Oc3ccc(NC(=O)Cc4ccccc4)cc3C(=O)N([C@@H](C)CO)C[C@@H]2C)cc1 | 110% (active)
CNC[C@H]1OCCCC[C@H](C)Oc2ccc(NC(=O)Nc3c(C)noc3C)cc2C(=O)N([C@H](C)CO)C[C@H]1C | 104% (active)
C[C@@H]1CN([C@@H](C)CO)C(=O)c2cc(NC(=O)Nc3cccc4ccccc34)ccc2O[C@H]1CN(C)Cc1ccc(Cl)c(Cl)c1 | 97.9% (active)
COc1cccc(S(=O)(=O)Nc2ccc3c(c2)[C@H]2C[C@H](CC(=O)NCc4ccc(Cl)cc4)O[C@H](CO)[C@H]2O3)c1 | 104% (active)
C[C@@H]1CN([C@H](C)CO)C(=O)c2cc(NC(=O)Nc3ccc(F)cc3)ccc2O[C@@H](C)CCCCO[C@H]1CN(C)Cc1ccc(Cl)c(Cl)c1 | 98.3% (active)
COc1ccc(CN(C)C[C@H]2OCCCC[C@H](C)Oc3ccc(NC(=O)Nc4ccc5c(c4)OCO5)cc3C(=O)N([C@H](C)CO)C[C@@H]2C)cc1 | 100% (active)
COc1ccc(S(=O)(=O)N2CCCCN3[C@H](CO)[C@@H](c4ccc(C#CC(C)C)cc4)[C@H]3C2)cc1 | 109% (active)
C[C@H](CO)N1C[C@H](C)[C@@H](CN(C)C(=O)Nc2cc(F)ccc2F)Oc2cc(C#CC3CC3)ccc2S1(=O)=O | 108% (active)
C[C@@H]1CN([C@@H](C)CO)S(=O)(=O)c2ccc(C#Cc3ccc(F)cc3)cc2O[C@H]1CN(C)C(=O)c1ccccn1 | 108% (active)

SMILES | inhibition
COc1ccccc1NC(=O)N1CCCCN2[C@H](C1)[C@H](c1ccc(-c3ccccc3)cc1)[C@@H]2CO | 109% (active)
COc1ccccc1-c1ccc2c(c1)O[C@H](CN(C)S(=O)(=O)c1ccc(C)cc1)[C@@H](C)CN([C@H](C)CO)S2(=O)=O | 93.9%
C[C@H]1CN([C@@H](C)CO)S(=O)(=O)c2ccc(C#CCN(C)C)cc2O[C@@H]1CN(C)Cc1ccc(F)cc1 | 109% (active)
CN(C)CC#Cc1ccc([C@H]2[C@H]3CN(S(=O)(=O)c4ccccc4F)CCCCN3[C@H]2CO)cc1 | 83.2%
C[C@H](CO)N1C[C@H](C)[C@H](CN(C)Cc2cccnc2)Oc2cc(C#CC3CCCC3)ccc2S1(=O)=O | 108% (active)
C[C@H](CO)N1C[C@H](C)[C@H](CN(C)Cc2ccncc2)Oc2cc(-c3ccncc3)ccc2S1(=O)=O | 92.9%
C/C=C/c1ccc([C@H]2[C@@H](CNC(C)C)N(c3nc(CC)cs3)[C@H]2CO)cc1 | 101% (active)
COCC#Cc1ccc([C@@H]2[C@H](CO)N3CCCCN(C(=O)CN(C)C)C[C@@H]23)cc1 | 57.7%
C[C@H](CO)N1C[C@H](C)[C@@H](CN(C)Cc2ccc(C(=O)Nc3ccccc3N)cc2)Oc2c(NC(=O)c3ccc(-c4nccs4)cc3)cccc2C1=O | 99.3% (active)
Cc1noc(C)c1S(=O)(=O)Nc1ccc2c(c1)C(=O)N([C@@H](C)CO)C[C@@H](C)[C@H](CN(C)S(=O)(=O)c1ccc(Cl)cc1)OCCCC[C@H](C)O2 | 99.1% (active)
CCCC#Cc1ccc([C@H]2[C@H](CO)N3CCCCN(C(=O)c4ccc5c(c4)OCO5)C[C@@H]23)cc1 | 104% (active)
O=C(C[C@@H]1C[C@H]2c3cc(NC(=O)C4CCC4)ccc3O[C@H]2[C@@H](CO)O1)NCc1ccc2c(c1)OCO2 | 12.6%
O=C(Nc1cc(F)ccc1F)N1CCCCN2[C@H](CO)[C@@H](c3ccc(-c4cncnc4)cc3)[C@H]2C1 | 55.4%
CC(C)CC#Cc1ccc2c(c1)O[C@H](CN(C)C(=O)C1CC1)[C@@H](C)CN([C@@H](C)CO)S2(=O)=O | 111% (active)
CCS(=O)(=O)N1CCCCN2[C@@H](CO)[C@@H](c3ccc(-c4ccccc4)cc3)[C@@H]2C1 | 102% (active)
C[C@@H]1CN([C@H](C)CO)C(=O)Cc2cc(NC(=O)Cc3ccccc3)ccc2O[C@H]1CN(C)Cc1ccc(Oc2ccccc2)cc1 | 112% (active)
O=S(=O)(c1ccccc1)N1CC[C@@H]2[C@@H](CO)Nc3ccc(C#Cc4cccc(F)c4)cc3[C@@H]21 | 100% (active)
CC(C)NC(=O)N(C)C[C@H]1OCc2cn(nn2)CCCC(=O)N([C@@H](C)CO)C[C@H]1C | 2.94%
CO[C@H](CN(C)S(=O)(=O)c1ccc(Cl)cc1)[C@@H](C)CN(Cc1ccccc1Cl)[C@H](C)CO | 110% (active)
CN1c2ccc(-c3ccccc3)cc2[C@@H]2[C@@H](CCN2C(=O)c2ccncc2)[C@@H]1CO | 100% (active)

SMILES | inhibition
C[C@H]1CN([C@@H](C)CO)S(=O)(=O)c2ccc(C#Cc3cccc(F)c3)cc2O[C@@H]1CN(C)S(=O)(=O)c1cn(C)cn1 | 102% (active)
COc1ccc(NC(=O)N(C)C[C@@H]2Oc3c(NC(=O)NC4CCCCC4)cccc3C(=O)N([C@@H](C)CO)C[C@@H]2C)cc1 | 51.2%
C[C@@H]1CN([C@H](C)CO)C(=O)c2cc(NS(=O)(=O)c3cccs3)ccc2O[C@@H](C)CCCCO[C@@H]1CN(C)S(=O)(=O)c1ccc(Cl)cc1 | 101% (active)
O=C(NCC1CCCCC1)[C@H]1[C@H](CO)[C@H]2Cn3c(cccc3=O)[C@H]2N1C(=O)CC1CC1 | 43%
O=C(c1ccccc1F)N1C[C@H]2[C@@H](c3ccccc31)[C@@H](CO)N2C(=O)c1ccc(F)cc1 | 46.6%
O=S(=O)(Cc1ccccc1)N1CCCCN2[C@@H](CO)[C@H](c3ccc(-c4cccnc4)cc3)[C@@H]2C1 | 97.7% (active)
C[C@@H]1CN([C@@H](C)CO)S(=O)(=O)c2ccc(-c3cccc(F)c3)cc2O[C@@H]1CN(C)S(=O)(=O)c1ccccc1 | 104% (active)
C[C@H]1CCCCO[C@@H](CN(C)S(=O)(=O)c2cccs2)[C@@H](C)CN([C@@H](C)CO)C(=O)c2cc(NS(=O)(=O)c3ccc(Cl)cc3)ccc2O1 | 101% (active)
C[C@H]1CCCCO[C@H](CN(C)S(=O)(=O)c2ccc(Cl)cc2)[C@@H](C)CN([C@@H](C)CO)C(=O)c2cc(NC(=O)Nc3ccc4c(c3)OCO4)ccc2O1 | 103% (active)
C[C@H](O)C#Cc1ccc([C@@H]2[C@H]3CN(S(=O)(=O)c4ccccc4)CCCCN3[C@H]2CO)cc1 | 32.8%
CC(=O)N1CC[C@@H]2[C@H](CO)Nc3ccc(C#Cc4ccccc4F)cc3[C@@H]21 | 70.2%
C[C@@H]1CN([C@H](C)CO)C(=O)c2cccc(NC(=O)NC3CCCCC3)c2O[C@H]1CN(C)Cc1ccc(C(F)(F)F)cc1 | 89.1%
O=C(CN1CCOCC1)N1CCCCN2[C@@H](CO)[C@H](c3ccc(/C=C/c4ccccc4)cc3)[C@@H]2C1 | 99.6% (active)
COc1cccc(S(=O)(=O)N2CCCCN3[C@H](C2)[C@H](c2ccc(C#CC(C)C)cc2)[C@@H]3CO)c1 | 102% (active)
C[C@@H]1CCCCO[C@H](CN(C)Cc2ccccc2)[C@@H](C)CN([C@@H](C)CO)C(=O)c2cc(NC(=O)Nc3ccc(F)cc3)ccc2O1 | 101% (active)
C[C@H]1CN([C@@H](C)CO)S(=O)(=O)c2ccc(C3=CCCCC3)cc2O[C@@H]1CN(C)Cc1ccccc1 | 102% (active)
O=C(C[C@H]1CC[C@@H]2[C@H](COC[C@H](O)CN2Cc2ccc(Oc3ccccc3)cc2)O1)N1CCN(c2ccccc2)CC1 | 101% (active)
COc1ccc(S(=O)(=O)Nc2ccc3c(c2)C(=O)N([C@H](C)CO)C[C@H](C)[C@H](CN(C)Cc2ccc(C(F)(F)F)cc2)O3)cc1 | 106% (active)
O=C(c1ccncc1)N1CCCCN2[C@H](CO)[C@H](c3ccc(-c4ccccc4)cc3)[C@H]2C1 | 105% (active)
COCC(=O)N(C)C[C@@H]1Oc2ncc(C#Cc3ccccc3OC)cc2C(=O)N([C@@H](C)CO)C[C@H]1C | 109% (active)

Reference: PubChem BioAssay AID651739 (Broad Institute, 2012)
